The results in this text go back to ChEMBL document CHEMBL3988442, “University of Dundee, Small-Polar-MMV Screening Library” (2021).

The structures appear in SMILES notation.

The target of one assay is T1, Aspartate--tRNA(Asp/Asn) ligase (Mycobacterium tuberculosis (strain ATCC 25618 / H37Rv)) (UniProt P9WFW3). Note: in the data most compounds retested in dose-response had high values.
T1 sequence (whole entry): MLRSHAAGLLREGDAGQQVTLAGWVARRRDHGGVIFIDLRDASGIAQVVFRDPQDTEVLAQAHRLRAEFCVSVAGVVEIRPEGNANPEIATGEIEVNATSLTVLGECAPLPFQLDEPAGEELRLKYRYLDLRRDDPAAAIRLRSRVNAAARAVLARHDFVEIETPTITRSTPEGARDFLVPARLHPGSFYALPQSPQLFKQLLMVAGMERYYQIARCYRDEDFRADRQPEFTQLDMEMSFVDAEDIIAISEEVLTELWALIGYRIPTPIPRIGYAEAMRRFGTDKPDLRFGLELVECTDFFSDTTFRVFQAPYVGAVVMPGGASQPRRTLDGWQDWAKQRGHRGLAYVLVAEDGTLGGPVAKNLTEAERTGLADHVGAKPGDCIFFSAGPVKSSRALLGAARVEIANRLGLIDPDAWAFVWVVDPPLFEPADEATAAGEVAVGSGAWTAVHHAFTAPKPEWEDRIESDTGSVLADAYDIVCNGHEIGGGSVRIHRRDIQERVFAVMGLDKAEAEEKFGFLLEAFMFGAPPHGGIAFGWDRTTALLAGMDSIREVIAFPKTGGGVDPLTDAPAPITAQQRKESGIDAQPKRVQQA
The assay is described as follows: Assay for Asp RNA synthetase-1 from Mycobacterium tuberculosis. In kind it is functional. Also noted: scale not given: direction of the effect not stated beside the values. As to conditions: 30 µM.
In the case of `Cc1cnn(C2CCCN(C(=O)CCc3nccs3)C2)c1` (stereo not given), the Percent Effect is -2.71%.

On to `CCN(CC)c1ccc(NS(=O)(=O)c2cnn(C)c2)cn1`, for which the Percent Effect stood at 2.14%.

For `CS(=O)(=O)N1CCC2(CN(C(=O)c3cccnc3)C2)C1`, the Percent Effect was -2.07%.

For the compound `O=C(CSc1ccccc1Cl)NS(=O)(=O)c1ccc2c(c1)OCCO2`, the Percent Effect was -8.39%.

Turning to `CCCc1n[nH]c(C2CN(C(=O)c3ccco3)CCO2)n1` (stereo not given), the Percent Effect was -0.955%.

As to `CN1CC(c2ccccc2)CC12CCN(C(=O)c1c(Cl)cnn1C)CC2` (stereo not given), the Percent Effect was -1.22%.

`CCc1n[nH]c(C2CN(Cc3nnc(C4CC4)n3C)CCO2)n1` (stereo not given): the Percent Effect was -0.577%.

`CC(Cc1ccco1)NC(=O)Nc1ccc(N2CCOCC2)nc1` (stereo not given): the Percent Effect is -3.59%.

Turning to `CC(C)c1nc(CN(C)CC2CCN(CCO)CC2)no1`, the Percent Effect amounted to 3.25%.

Turning to `O=C(NCCCn1cncn1)NCC(c1ccccc1)N1CCCC1` (stereo not given), the Percent Effect turned out to be 0.0576%.

Take `c1ccc(-n2ncc(CNCC3CCCN3c3cccnn3)n2)cc1` (stereo not given): the Percent Effect was found to be 4.5%.

Consider `Cc1noc(CCCC(=O)NC(C)c2cn(-c3ccccc3)nn2)n1` (stereo not given), for which the Percent Effect is -5.92%.

With `CC(C)C(=O)N1CCN(C(=O)CCc2nnc(-c3ccccc3)o2)CC1`, the Percent Effect was 1.17%.

As for `Cc1nc(-c2ccccc2)n(CC(=O)N(C(C)C)C(C)C)n1`, the Percent Effect is 4.15%.

With `CN(C)C[C@@H]1C[C@@H]2CN(C(=O)c3ccoc3)CC[C@@H]2N1CC1CC1`, the Percent Effect came out at 2.34%.

Take `CN(C)c1cc(C(=O)N2CCCC(n3cccn3)C2)ccn1` (stereo not given): the Percent Effect is -2.86%.

Take `CC(C)(C)C(=O)N1CCC(c2nc(O)cc(-c3ccccn3)n2)CC1`: the Percent Effect is 5.88%.

As for `COc1cccc(-c2nc(CNCCn3cccn3)cs2)c1`, the Percent Effect is -2.68%.

Consider `Cc1ccc(NC(=O)NC(C)C(=O)N2CCS(=O)(=O)CC2)cc1` (stereo not given), for which the Percent Effect was determined as 1.19%.

`CCc1nnsc1C(=O)NC1CCN(c2ccccn2)CC1`: the Percent Effect was -5.57%.

Turning to `Cc1cnc(N2CCCC3(CCN(Cc4csc(C)n4)C3=O)C2)nc1` (stereo not given), the Percent Effect was found to be 6.32%.

Regarding `Cn1cc(CN2CCC3(CCCN(Cc4ccccn4)C3)CC2)cn1`, the Percent Effect was -0.638%.

Turning to `CS(=O)(=O)NCCNC(=O)C1(c2cccc(Cl)c2)CC1`, the Percent Effect is -2.17%.

Regarding `O=C(c1ccccn1)N1CCCC(c2nccn2CC2CCC2)C1` (stereo not given), the Percent Effect came out at 4.83%.

For the compound `O=C(Nc1ccnc(OC2CCOC2)c1)c1cc(F)ccc1F` (stereo not given), the Percent Effect was -4.18%.

Consider `Cc1occc1CNC(=O)N(CCCO)C1CCc2ccccc21` (stereo not given), for which the Percent Effect was -3.25%.

Take `Cc1noc(C(C)C)c1C(=O)NS(=O)(=O)c1ccc(Cl)cc1`: the Percent Effect was -2.79%.

For the compound `CCN(Cc1nc2c(cnn2C)c(=O)[nH]1)c1cccc(F)c1`, the Percent Effect turned out to be 1.24%.

`Fc1cccc(N2CCCC3(C2)CN(c2ncccn2)CCO3)c1` (stereo not given): the Percent Effect was 2.81%.

Take `Cc1cnc(CN2CCOC(Cn3nc(C)nc3C)C2)cn1` (stereo not given): the Percent Effect is -1.8%.

In the case of `O=C1COc2ccc(C(=O)NS(=O)(=O)c3ccc(F)cc3F)cc2N1`, the Percent Effect came to 0.0843%.

`Cc1cn(-c2ccccc2)nc1NS(=O)(=O)c1cc(C(=O)O)cs1`: the Percent Effect came out at 5.52%.

With `CN1CCN(c2cc(CCNC(=O)C3CCC3)nc(C3CC3)n2)CC1`, the Percent Effect is -3.83%.

As to `Cn1cc(C2COC3(CCN(C(=O)Cn4cccn4)CC3)C2)cn1` (stereo not given), the Percent Effect amounted to 8.57%.

As for `Cc1ccc(C2C3=C(COC3=O)Nc3[nH]nc(C)c32)cc1C` (stereo not given), the Percent Effect is -4.73%.

`CN(C)S(=O)(=O)N1CCC(Oc2ccc(C#N)cn2)CC1`: the Percent Effect stood at 5.76%.

`Cc1nn(C)c(C)c1C1CCCN1CC(=O)Nc1ccncc1` (stereo not given): the Percent Effect stood at 1.52%.

In the case of `CC(=O)N1CC[C@H]2OCC[C@@]2(C(=O)NCc2ccco2)C1`, the Percent Effect came to 0.379%.

For the compound `COc1c(CNCc2ccc(C(=O)N(C)C)cc2)c(C)nn1C`, the Percent Effect is 2.9%.

For `O=C(C1CCOCC1)N1C[C@@H]2C[C@@H](c3nc(C4CC4)cs3)O[C@@H]2C1`, the Percent Effect stood at 2.07%.

Another assay has as its target Shiga toxin 2 (Escherichia coli O157:H7) (UniProt P09385+P09386). Nature of the assay: E. coli 0.157:H7 Shiga Toxin SOP - stx2 screening assay. As to conditions: 30 µM. In kind it is functional. Details: scale not given: direction of the effect not stated beside the values.
Regarding `Cc1cnn(C2CCCN(C(=O)CCc3nccs3)C2)c1` (stereo not given), the Percent Effect turned out to be 20%.

Take `CCN(CC)c1ccc(NS(=O)(=O)c2cnn(C)c2)cn1`: the Percent Effect was -30.7%.

Regarding `CS(=O)(=O)N1CCC2(CN(C(=O)c3cccnc3)C2)C1`, the Percent Effect is -24.7%.

For the compound `O=C(CSc1ccccc1Cl)NS(=O)(=O)c1ccc2c(c1)OCCO2`, the Percent Effect is -0.0514%.

Take `CCCc1n[nH]c(C2CN(C(=O)c3ccco3)CCO2)n1` (stereo not given): the Percent Effect was 8.05%.

Consider `CN1CC(c2ccccc2)CC12CCN(C(=O)c1c(Cl)cnn1C)CC2` (stereo not given), for which the Percent Effect stood at 17%.

Regarding `CCc1n[nH]c(C2CN(Cc3nnc(C4CC4)n3C)CCO2)n1` (stereo not given), the Percent Effect turned out to be 9.55%.

As for `CC(Cc1ccco1)NC(=O)Nc1ccc(N2CCOCC2)nc1` (stereo not given), the Percent Effect was 15%.

In the case of `CC(C)c1nc(CN(C)CC2CCN(CCO)CC2)no1`, the Percent Effect was -7.83%.

For `O=C(NCCCn1cncn1)NCC(c1ccccc1)N1CCCC1` (stereo not given), the Percent Effect is -13%.

In the case of `c1ccc(-n2ncc(CNCC3CCCN3c3cccnn3)n2)cc1` (stereo not given), the Percent Effect is 8.59%.

Take `Cc1noc(CCCC(=O)NC(C)c2cn(-c3ccccc3)nn2)n1` (stereo not given): the Percent Effect was 0.819%.

`CC(C)C(=O)N1CCN(C(=O)CCc2nnc(-c3ccccc3)o2)CC1`: the Percent Effect is -3.74%.

For the compound `Cc1nc(-c2ccccc2)n(CC(=O)N(C(C)C)C(C)C)n1`, the Percent Effect came out at 23.2%.

In the case of `CN(C)C[C@@H]1C[C@@H]2CN(C(=O)c3ccoc3)CC[C@@H]2N1CC1CC1`, the Percent Effect was 8.89%.

As to `CN(C)c1cc(C(=O)N2CCCC(n3cccn3)C2)ccn1` (stereo not given), the Percent Effect was -7.48%.

For `CC(C)(C)C(=O)N1CCC(c2nc(O)cc(-c3ccccn3)n2)CC1`, the Percent Effect was -6.29%.

As for `COc1cccc(-c2nc(CNCCn3cccn3)cs2)c1`, the Percent Effect is -60.9%.

For the compound `Cc1ccc(NC(=O)NC(C)C(=O)N2CCS(=O)(=O)CC2)cc1` (stereo not given), the Percent Effect amounted to 12.8%.

Regarding `CCc1nnsc1C(=O)NC1CCN(c2ccccn2)CC1`, the Percent Effect was -24.7%.

In the case of `Cc1cnc(N2CCCC3(CCN(Cc4csc(C)n4)C3=O)C2)nc1` (stereo not given), the Percent Effect is -0.084%.

On to `Cn1cc(CN2CCC3(CCCN(Cc4ccccn4)C3)CC2)cn1`, for which the Percent Effect was -6.22%.

For the compound `CS(=O)(=O)NCCNC(=O)C1(c2cccc(Cl)c2)CC1`, the Percent Effect is -2.54%.

For `O=C(c1ccccn1)N1CCCC(c2nccn2CC2CCC2)C1` (stereo not given), the Percent Effect is -29.9%.

On to `O=C(Nc1ccnc(OC2CCOC2)c1)c1cc(F)ccc1F` (stereo not given), for which the Percent Effect was -63.1%.

With `Cc1occc1CNC(=O)N(CCCO)C1CCc2ccccc21` (stereo not given), the Percent Effect worked out at 8.04%.

As for `Cc1noc(C(C)C)c1C(=O)NS(=O)(=O)c1ccc(Cl)cc1`, the Percent Effect came out at 13.7%.

`CCN(Cc1nc2c(cnn2C)c(=O)[nH]1)c1cccc(F)c1`: the Percent Effect is -7.65%.

Consider `Fc1cccc(N2CCCC3(C2)CN(c2ncccn2)CCO3)c1` (stereo not given), for which the Percent Effect was -2.38%.

Consider `Cc1cnc(CN2CCOC(Cn3nc(C)nc3C)C2)cn1` (stereo not given), for which the Percent Effect was -9.64%.

For the compound `O=C1COc2ccc(C(=O)NS(=O)(=O)c3ccc(F)cc3F)cc2N1`, the Percent Effect was determined as 17.8%.

Regarding `Cc1cn(-c2ccccc2)nc1NS(=O)(=O)c1cc(C(=O)O)cs1`, the Percent Effect was -40%.

For `CN1CCN(c2cc(CCNC(=O)C3CCC3)nc(C3CC3)n2)CC1`, the Percent Effect is -18.7%.

On to `Cn1cc(C2COC3(CCN(C(=O)Cn4cccn4)CC3)C2)cn1` (stereo not given), for which the Percent Effect is -7.73%.

In the case of `Cc1ccc(C2C3=C(COC3=O)Nc3[nH]nc(C)c32)cc1C` (stereo not given), the Percent Effect is -11.4%.

As for `CN(C)S(=O)(=O)N1CCC(Oc2ccc(C#N)cn2)CC1`, the Percent Effect is -4.88%.

On to `Cc1nn(C)c(C)c1C1CCCN1CC(=O)Nc1ccncc1` (stereo not given), for which the Percent Effect came to 11.1%.

In the case of `CC(=O)N1CC[C@H]2OCC[C@@]2(C(=O)NCc2ccco2)C1`, the Percent Effect was -17.2%.

As for `COc1c(CNCc2ccc(C(=O)N(C)C)cc2)c(C)nn1C`, the Percent Effect was -13.9%.

`O=C(C1CCOCC1)N1C[C@@H]2C[C@@H](c3nc(C4CC4)cs3)O[C@@H]2C1`: the Percent Effect amounted to 17.3%.
